Measured values reported in the supplement of paper PMC6555819.

Assays:
Experiment in all cases: PBM binding z-score (relative to random genomic background probes); higher = stronger binding; sequences stand for … in GC…GCGATTGACAGCGTAGAATGAAGG
[1] = tested on: FXR:RXRa (NR concentration 270 nM, RXRa partner concentration 90 nM)
Procedure, shortened: (§1)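 Ligand-free nuclear receptor dimers were applied to custom Agilent 4×180K protein-binding microarrays whose double-stranded probes carried direct-repeat seeds, single-nucleotide variants, half-site ablations and random human genomic background sequences in 34-nt variable regions. Incubation lasted 1 h. Binding z-scores were computed against the random background probes from regression-normalized fluorescence.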

[2] = tested on: LXRa:RXRa (NR concentration 270 nM, RXRa partner concentration 90 nM)
Procedure, shortened: as §1

[3] = tested on: LXRa homodimer (NR concentration 270 nM)
Procedure, shortened: as §1

[4] = tested on: LXRb:RXRa (NR concentration 270 nM, RXRa partner concentration 90 nM)
Procedure, shortened: as §1

[5] = tested on: LXRb homodimer (NR concentration 270 nM)
Procedure, shortened: as §1

[6] = tested on: PPARa:RXRa (NR concentration 270 nM, RXRa partner concentration 90 nM)
Procedure, shortened: as §1

[7] = tested on: PPARg:RXRa (NR concentration 180 nM, RXRa partner concentration 90 nM)
Procedure, shortened: as §1

[8] = tested on: PPARg:RXRa 270nM:90nM, anti-RXR (NR concentration 270 nM, RXRa partner concentration 90 nM)
Procedure, shortened: as §1

[9] = tested on: PPARg:RXRa 30nM:10nM, anti-RXR (NR concentration 30 nM, RXRa partner concentration 10 nM)
Procedure, shortened: as §1

[10] = tested on: PPARg:RXRa 90nM:30nM, anti-RXR (NR concentration 90 nM, RXRa partner concentration 30 nM)
Procedure, shortened: as §1

[11] = tested on: PPARg:RXRa DBDmut IVT, anti-RXR (DBD mutation: RXRa K156A/R161A, NR concentration 270 nM, RXRa partner concentration 90 nM)
Procedure, shortened: as §1

[12] = tested on: PPARg:RXRa IVT, anti-PPARg (NR concentration 270 nM, RXRa partner concentration 90 nM)
Procedure, shortened: as §1

[13] = tested on: PPARg DBDmut:RXRa IVT, anti-PPARg (DBD mutation: PPARg1 K132A/R137A, NR concentration 270 nM, RXRa partner concentration 90 nM)
Procedure, shortened: as §1

[14] = tested on: PPARg DBDmut IVT, anti-PPARg (DBD mutation: PPARg1 K132A/R137A, NR concentration 270 nM)
Procedure, shortened: as §1

[15] = tested on: PPARg homodimer (NR concentration 180 nM)
Procedure, shortened: as §1

[16] = tested on: PXR:RXRa (NR concentration 270 nM, RXRa partner concentration 90 nM)
Procedure, shortened: as §1

[17] = tested on: PXR homodimer (NR concentration 270 nM)
Procedure, shortened: as §1

[18] = tested on: RARa:RXR (NR concentration 270 nM, RXRa partner concentration 90 nM)
Procedure, shortened: as §1

[19] = tested on: RARa homodimer (NR concentration 270 nM)
Procedure, shortened: as §1

[20] = tested on: RARb:RXRa (NR concentration 270 nM, RXRa partner concentration 90 nM)
Procedure, shortened: as §1

| Sequence | PBM binding z-score [1] | PBM binding z-score [2] | PBM binding z-score [3] | PBM binding z-score [4] | PBM binding z-score [5] | PBM binding z-score [6] | PBM binding z-score [7] | PBM binding z-score [8] | PBM binding z-score [9] | PBM binding z-score [10] | PBM binding z-score [11] | PBM binding z-score [12] | PBM binding z-score [13] | PBM binding z-score [14] | PBM binding z-score [15] | PBM binding z-score [16] | PBM binding z-score [17] | PBM binding z-score [18] | PBM binding z-score [19] | PBM binding z-score [20] |
| --- | --- | --- | --- | --- | --- | --- | --- | --- | --- | --- | --- | --- | --- | --- | --- | --- | --- | --- | --- | --- |
| AGTCAAAGTTCATCCAGGTAACGTAAGATATGCT | 6.4 | 6.22 | 5.22 | 3.62 | 1.6 | 4.82 | 6.19 | 6.44 | 3.61 | 5.54 | 0.286 | 3.48 | 1.21 | 1.23 | 2.63 | 5.26 | 8.19 | 3.69 | 1.34 | 4.83 |
| CGAACTAGGCCATTGACAGGACAGTGAATAGTAA | -0.28 | -0.21 | 0.0668 | -0.366 | -0.825 | 1.53 | 2.02 | 1.77 | 0.274 | 0.972 | 6.87 | 5.51 | 1.09 | 0.545 | 0.245 | -0.291 | 0.0591 | -0.304 | -0.0299 | 0.565 |
| GCTAGCAGGCGATTTGGGTCACTCAATGACGGGC | 0.0524 | -0.217 | -0.513 | -0.281 | -0.929 | 1.48 | 0.632 | 0.575 | -0.192 | 0.427 | 1.67 | 2.53 | -0.476 | -0.307 | -0.254 | 0.00388 | -0.474 | 0.575 | -0.848 | 0.752 |
| TCATATAGGTAAAAAGGTGAAAGTCCGTAAGTTA | 1.56 | 1.85 | 0.558 | 1.8 | 0.394 | 3.53 | 3.87 | 5.05 | 5.01 | 5.53 | 4.17 | 4 | 0.729 | 0.649 | 1.85 | 1.4 | 0.696 | 2.87 | 1.81 | 2.03 |
| CGAACTAGTTCAGAACAGGACAGTGAAGGATGAT | 0.0852 | -0.165 | -0.0634 | -0.449 | -0.667 | -0.356 | 0.524 | -0.523 | -0.163 | -0.675 | -0.157 | -0.211 | 0.34 | 0.0845 | -0.297 | 0.137 | 0.378 | 0.131 | -0.252 | 0.618 |
| TCTCCGAGGACACGAAGGTCAGAGCTTTCCAGAG | 1.91 | 0.842 | 0.15 | 0.919 | -0.353 | 2.09 | 0.489 | 1.61 | 2.34 | 2 | 1.19 | 1.32 | -0.386 | -0.524 | 1.23 | 2.1 | 1.31 | 2.06 | -0.358 | 3.54 |
| CCTAGTTGGTCACGGTCACACACGCTATAGGTAC | 0.611 | 0.906 | 1.21 | 0.81 | 0.982 | 0.843 | 1.61 | 1.34 | 0.766 | 0.795 | 2.6 | 3.1 | 1.29 | 1.48 | 1.79 | 0.642 | 0.636 | 0.844 | 1.66 | 2.53 |
| CAAACTAGGTCACGAAACGTCAAAGTCGAATGAC | 4.62 | 3.49 | 0.329 | 2.55 | 0.542 | 5.24 | 9.06 | 7.26 | 5.44 | 7.36 | 8.38 | 9.02 | 2.1 | 1.7 | 2 | 1.76 | 0.0967 | 2.91 | 0.992 | 4.36 |
| CCGAGAAGGTTATGGGGCATTCAGGCAACGGTGA | 1.63 | 1.52 | 0.000193 | 1.24 | -0.242 | 2.89 | 1.15 | 1.75 | -0.0865 | 0.883 | 0.959 | 1.38 | -0.265 | -0.895 | 1.08 | 0.668 | 0.111 | 1.54 | -0.0567 | 2.08 |
| CGTCAAAGTTCAAGATAACGTAACAGAAAGCAGC | 6.13 | 5.32 | 2.94 | 3.5 | 1.64 | 4.45 | 4.44 | 4.96 | 2.17 | 3.75 | 0.612 | 1.57 | 1.5 | 1.52 | 3.29 | 4.2 | 3.04 | 3.35 | 2.34 | 4.9 |
| GGAACGAGGCCATTCGAGTTGATAGCATGGCGAT | 0.572 | 0.106 | -0.48 | -0.483 | -0.846 | 0.013 | 0.591 | 0.257 | -0.557 | -0.163 | 2.23 | 1.22 | -0.239 | -0.906 | -0.779 | 1.73 | 0.561 | -0.0585 | -1.34 | 0.94 |
| CGAACTAGGTCATTGACACGACAGTGAATAGTAA | 5.16 | 3.65 | 0.689 | 2.48 | 0.158 | 4.67 | 7.57 | 6.21 | 3.95 | 5.54 | 7.93 | 8.44 | 3.78 | 3.06 | 2.25 | 1.33 | 0.767 | 2.2 | 0.177 | 3.52 |
| CCATACGGGTCACGAGGTTATAGCACGACGAGCG | 6.99 | 4.32 | 0.528 | 3.79 | -0.0225 | 5.93 | 7.19 | 6.47 | 3.55 | 5.37 | 3.91 | 5.41 | 1.88 | 0.373 | 2.89 | 4.5 | 0.355 | 5.93 | 1.79 | 4.62 |
| CGTCCATGGTCAAGGTCAGTGAAAGAGACTCGAA | 1.92 | 1.67 | 0.03 | 1.6 | -0.273 | 2.38 | 1.13 | 1.68 | 0.0317 | 0.977 | 0.484 | 1.54 | -0.688 | -0.778 | 1.17 | 1.78 | 0.42 | 2.23 | 0.236 | 3.59 |
